From ChEMBL document CHEMBL5308541, “MAIP: An Open-Source Tool to Enrich High-Throughput Screening Output and Identify Novel, Druglike Molecules with Antimalarial Activity” (ACS Med Chem Lett, 2023)
Among all 4,800 compounds or so, about 420 (8.8%) showed an effect of 50% or more. This is one part of a sample in which strong results are shown more often than they occur.

Each compound was assayed on Plasmodium falciparum (assay: Confirmatory screen in NF54 nanoGlo assay, in single point, at 2uM, 72h). Conditions: timepoint 72 hour.
Assay type: functional, Erythrocyte
In the case of `FC(F)(F)c1ccc(N2CCC[C@H](NC3CCN(Cc4ccco4)CC3)C2)nc1`, the “% Inhibition” value is reported as 21%.
For `c1cc(CNC2CCN(C[C@H]3CCOC3)CC2)c2cc[nH]c2c1`, the “% Inhibition” value was -7%.
With `Cc1cc(O)c(Cl)cc1-c1ccc2nccc(N)c2c1` the “% Inhibition” value was 90%.
In the case of `NC(=O)[C@]1(O)CCN(c2ccnc3ccc(Oc4ccccc4)cc23)C1`, the “% Inhibition” value is reported as 29%.
With `CCOc1ccc2nc(N3CCC(N4CCC([C@H](O)c5cccnc5)CC4)CC3)nc(C)c2c1` the “% Inhibition” value was 29%.
For `COCCN1CC[C@H](CN(C)c2ccnc3cc(Cl)ccc23)C1`, the “% Inhibition” value was 98%.
In the case of `Cc1cc(N2CCC(NCCc3c[nH]cn3)CC2)nc(-c2ccccc2)n1`, the “% Inhibition” value is reported as 17%.
With `c1ccc(-c2nc3c(c(NCCNc4ncccn4)n2)CCC3)nc1` the “% Inhibition” value was 25%.
With `Cn1cc(-c2cncc(C(=O)NC3CCN(c4cccc(F)c4)CC3)c2)cn1` the “% Inhibition” value was 51%.
For `CCc1oc2ccccc2c1CNC[C@H](O)c1ccc(Cl)cc1`, the “% Inhibition” value was 99%.
For `Cc1ccccc1-c1cccc(N2CCC(NCC3CCNCC3)CC2)c1`, the “% Inhibition” value was 99%.
`c1ccc(-c2ccnc(C3CCN(CC45CNCC4C5)CC3)n2)cc1` (centres undefined) was tested, and the “% Inhibition” value was 94%.
In the case of `O[C@@]1(c2c[nH]nn2)CCN(c2ccnc3cc(Cl)ccc23)C1`, the “% Inhibition” value is reported as 59%.
With `CCCN(CCN1CCN(CC)CC1)c1nc(-c2ccccn2)nc2c1CCC2` the “% Inhibition” value was 6%.
With `Cc1cc(C)c(-c2csc(Nc3ncnc4[nH]ncc34)n2)cc1C` the “% Inhibition” value was 19%.
With `O=C(NC1CCN(CCOc2ccc(Cl)cc2)CC1)c1c[nH]c2ccncc2c1=O` the “% Inhibition” value was 92%.
With `CN1CCC(N(Cc2ccccc2)C(=O)c2cc3cnccc3[nH]2)CC1` the “% Inhibition” value was 61%.
In the case of `Brc1cccc(NCCNC2CCN(Cc3cccnc3)CC2)c1`, the “% Inhibition” value is reported as 36%.
`NCCCCc1c(-c2cccnc2)[nH]c2c(Cl)cc(Cl)cc12` was tested, and the “% Inhibition” value was 55%.
For `CCCN1CCC(N2CC(c3cccnc3)C(c3nc(C4CCCC4)no3)C2)CC1` (centres undefined), the “% Inhibition” value was -2%.
For `COc1ccccc1-c1csc(C2CCN(CC[C@H]3CCCN3C)CC2)n1`, the “% Inhibition” value was 26%.
For `CN1CCC(N2CCC(NC(=O)c3ccc(S(=O)(=O)N(C)C4CCCCC4)cc3)CC2)CC1`, the “% Inhibition” value was 44%.
In the case of `CC1CN(c2ccccc2NC(=O)c2ccc(-c3cnco3)cc2)CC(C)O1` (centres undefined), the “% Inhibition” value is reported as -6%.
`O[C@@H](CNCc1cc2cc(Cl)c(Cl)cc2[nH]1)c1ccc(F)cc1` was tested, and the “% Inhibition” value was 79%.
In the case of `COc1ccc2nc3cc(Cl)ccc3c(O)c2c1`, the “% Inhibition” value is reported as 57%.
With `c1cc(CN2CCN(c3cc(N4CCN(Cc5ccncc5)CC4)ncn3)CC2)ccn1` the “% Inhibition” value was 0%.
`c1ccc(CN2CCC(CCNC[C@@H]3CCCN4CCCC[C@H]34)CC2)cc1` was tested, and the “% Inhibition” value was 61%.
With `CN(C[C@H](O)COc1cccc(CNCCCOc2cccnc2)c1)C1CCCCC1` the “% Inhibition” value was 30%.
In the case of `Nc1cc(N2CCC(c3nc4cc(F)ccc4[nH]3)CC2)nc(N2CCOCC2)n1`, the “% Inhibition” value is reported as 39%.
